# Measured values reported in PubChem BioAssay (NCATS).
# “And” between values parts separate entries of the source, which are not always exact repeats. Identical values can stand only once. Records with an inconclusive call do not appear. Where a call stands in place of a potency, no number is given. Values without a mark were called inactive. The source made the active and inactive calls. Calls come from the whole dose curve; as a rule, active = well fitted cell-killing curve with a large enough effect; inconclusive = small, poorly fitted or top-dose-only effect, or effect the other way; inactive = no such curve, though single readings can be large or run the other way.
# Key:
# [1] = Viability qHTS for spleen associated tyrosine kinase inhibitor (SYKi) naive MV4-11 cells (AID 1963823); note: nearly all actives have a fitted effect of over 40% in size
# Procedure, shortened: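 CellTiter-Glo luminescence, 10 min room-temperature incubation, gave viability. Cells: naive MV4-11 (500/well), treated 72 hr at 37 C, 5% CO2.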
# [2] = Viability qHTS for spleen associated tyrosine kinase inhibitor (SYKi) drug resistant MV4-11 cells (AID 1963824); note: nearly all actives have a fitted effect of over 35% in size
# Procedure, shortened: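 SYK inhibitor-resistant MV4-11 AML cells, 500 per well, added to predispensed compounds and incubated 72 hr at 37 C, 5% CO2. Viability measured by CellTiter-Glo luminescence after 10 min at room temperature.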
# Potency is the fitted concentration of half-maximal effect.
Structure (SMILES),Potency [1],Potency [2],viability (% of control) [1],"viability, % of control [2]"
CC(C)C(C#N)O[C@@H]1O[C@H](CO[C@@H]2OC[C@](O)(CO)[C@H]2O)[C@@H](O)[C@H](O)[C@H]1O (stereo not given in full),inactive,inactive,,
CCOc1ccc(-c2nc(-c3cccc4c3CCC4NCCO)no2)cc1OCC (stereo not given),13 µM (active),13 µM (active),,
C[C@@H]1CC[C@]2(C(=O)O)CC[C@]3(C)C(=CCC4[C@@]5(C)C[C@@H](O)[C@@H](O)C(C)(C)C5CC[C@]43C)C2[C@]1(C)O (stereo not given in full),inactive,3.55 µM (active),,
Cc1ccc(NS(=O)(=O)c2cc3c(cc2N[C@@H](C)CO)NC(=O)CC3)cc1C,20.6 µM (active),20.6 µM (active),,
COc1cc(C(=O)NC2CCN(C)CC2)c(F)cc1Nc1ncc2c(n1)N(C1CCCC1)CC(F)(F)C(=O)N2C,0.0206 µM (active),0.0092 µM (active),,
COC(=O)c1sccc1S(=O)(=O)Nc1ccc(Nc2ccccc2)cc1OC,5.17 µM (active),3.26 µM (active),,
C=C(CO)C12OC1C1(C)C(=CC2=O)C(O)C(O)CC1C (stereo not given),inactive,inactive,,
CC1OC(OC2C(C)OC(OC3C(OC(=O)/C=C/c4ccc(O)cc4)C(CO)OC(OC4(COC(=O)/C=C/c5ccc(O)cc5)OC(CO)C(O)C4O)C3OC3OCC(O)(CO)C3O)C(O)C2O)C(O)C(O)C1O (stereo not given),,,86.5% [at 9.25 µM],112% [at 9.25 µM]
Cc1nnsc1C(=O)Nc1ccc(-n2nc(C(F)(F)F)cc2C(F)(F)F)cc1,18.4 µM (active),16.4 µM (active),,
CC1(C)CCCC2(C)C1CC=C1C(=O)OC(O)C12O (stereo not given),inactive,inactive,,
CC1CCC2(C)C(CC(O)C(O)C23CO3)C1(C)CCC1=CC(O)OC1=O (stereo not given),inactive,inactive,,
CC(CCC1(O)OC2CC3C4CCC5CC(O[C@@H]6O[C@H](CO)[C@@H](O)[C@H](O)[C@H]6O[C@@H]6O[C@@H](C)[C@H](O)[C@@H](O)[C@H]6O)C(O)CC5(C)C4CCC3(C)C2C1C)CO[C@@H]1O[C@H](CO)[C@@H](O)[C@H](O)[C@H]1O (stereo not given in full),,,87.7% [at 9.25 µM],109% [at 9.25 µM]
CC(C(=O)O)C1CCC2(C)C3C(=O)C=C4C(CCC(=O)C4(C)C)C3(C)CCC12C (stereo not given),inactive,inactive,,
C=C1CC[C@H](O)CC1=C/C=C1\CCC[C@]2(C)[C@@H]([C@H](C)/C=C/[C@H](C)C(C)C)CC[C@@H]12,8.2 µM (active),9.2 µM (active),,
CC1C2=CC(=O)OC2(O)CC2C1CCC1C(C)(C)CCC(O)C21C (stereo not given),12.8 µM (active),4.53 µM (active),,
COc1cc(/C=C/C(=O)O[C@H]2[C@H](O)[C@@H](CO)O[C@@]2(CO)O[C@H]2O[C@H](CO)[C@@H](O)[C@H](O)[C@H]2O)ccc1O,inactive,inactive,,
C=C1CCC[C@]2(C)C[C@]3(O)OC(=O)C(C)=C3C[C@@H]12,inactive,inactive,,
OC[C@H]1O[C@@H](OC[C@H]2O[C@@H](OCc3ccccc3)[C@H](O)[C@@H](O)[C@@H]2O)[C@H](O)[C@@H](O)[C@@H]1O,inactive,inactive,,
CC(=O)O[C@@H](C[C@@H]1C=C(C)C(=O)O1)[C@H](C)[C@H]1CCC2[C@@]3(C)CC[C@H](O[C@@H]4O[C@H](CO)[C@@H](O)[C@H](O)[C@H]4O[C@@H]4O[C@@H](C)[C@H](O)[C@@H](O)[C@H]4O)C(C)(C)C3CC[C@@]2(C)[C@@]12COC(=O)C2 (stereo not given in full),,,81.6% [at 9.25 µM],89.9% [at 9.25 µM]
CC1=CC(=O)CC(C)(C)C1CCC(C)OC1OC(COC(=O)c2cc(O)c(O)c(O)c2)C(O)C(O)C1O (stereo not given),inactive,inactive,,
C[C@@H]1O[C@@H](O[C@H]2[C@@H]3C=CO[C@@H](O[C@@H]4O[C@H](CO)[C@@H](O)[C@H](O)[C@H]4O)[C@@H]3[C@@]3(CO)O[C@@H]23)[C@H](OC(=O)/C=C/c2ccc(O)c(O)c2)[C@H](O)[C@H]1O,inactive,inactive,,
O=S(=O)(c1cccc2ccccc12)n1ccc2ccc(N3CCN4CCCC4C3)cc21 (stereo not given),23.1 µM (active),20.6 µM (active),,
CNC(=O)c1ccc2cc([C@@]3(O)CCn4cncc43)ccc2c1,inactive,inactive,,
CC1C(O)C(O)C2C(C(=O)OCCc3ccc(O)cc3)=COC(O[C@@H]3O[C@H](CO)[C@@H](O)[C@H](O)[C@H]3O)C12 (stereo not given in full),inactive,inactive,,
C=C[C@H]1[C@H](O[C@@H]2O[C@H](CO)[C@@H](O)[C@H](O)[C@H]2O)OC=C(C(=O)OC)[C@H]1C/C=C(/C=O)[C@@H]1C(C(=O)OC)=CO[C@@H](O[C@@H]2O[C@H](CO)[C@@H](O)[C@H](O)[C@H]2O)[C@@H]1C=C,inactive,inactive,,

Structure (SMILES),Potency [1],Potency [2],viability (% of control) [1],"viability, % of control [2]"
CC(=O)N1c2ccccc2C2(O)CC3C(=O)NC(CC(C)C)C(=O)N3C12 (stereo not given),inactive,inactive,,
CC1(C)CCC2(C(=O)O)C(O)CC3(C)C(=CCC4C5(C)CCC(OC6OC(CO)C(O)C(O)C6OC6OC(CO)C(O)C(O)C6OC6OCC(O)(CO)C6O)C(C)(C)C5CCC43C)C2C1 (stereo not given),,,68.6% [at 9.25 µM],84.8% [at 9.25 µM]
COc1cc(/C=C/C(=O)O[C@H]2[C@H](OC(=O)/C=C/c3cc(OC)c(O)c(OC)c3)O[C@H](CO[C@@H]3O[C@H](CO)[C@@H](O)[C@H](O)[C@H]3O)[C@@H](O)[C@@H]2O)ccc1O,inactive,inactive,,
C/C=C(\C)C(=O)O[C@H]1[C@H](O)[C@]2(COC(C)=O)[C@H](O)C[C@]3(C)C(=CCC4[C@@]5(C)CC[C@H](O[C@@H]6O[C@H](C(=O)O)[C@@H](O[C@@H]7O[C@H](CO)[C@@H](O)[C@H](O)[C@H]7O)[C@H](O)[C@H]6O[C@@H]6O[C@H](CO)[C@@H](O)[C@H](O)[C@H]6O)[C@](C)(CO)C5CC[C@]43C)[C@@H]2CC1(C)C (stereo not given in full),,,88% [at 9.25 µM],97.8% [at 9.25 µM]
C=C1C(=O)OC2C=C(C)CC/C=C(\CO)CC(O)C12 (stereo not given),10.3 µM (active),11.6 µM (active),,
CC(C)(Cc1ccccc1)NCC(O)c1ccc(O)c(NS(C)(=O)=O)c1 (stereo not given),inactive,inactive,,
CC(C)=CCC(O)[C@](C)(O)C1[C@H](O)C[C@@]2(C)C3CC=C4C(C[C@H](O)[C@@H](O[C@@H]5O[C@H](CO)[C@@H](O)[C@H](O)[C@H]5O)C4(C)C)[C@]3(C)C(=O)C[C@]12C (stereo not given in full),inactive,inactive,,
COc1cc2c(cc1OC)CN(C(=O)/C=C/c1c(-c3ccccc3)n(C)c3ncccc13)CC2,2.59 µM (active),3.66 µM (active),,
O=C(O)CCc1c(C(=O)O)[nH]c2cc(Cl)cc(Cl)c12,inactive,inactive,,
C/C=C(\C)C(=O)OC1C(C)C2(O)C(C=C(CO)CC3(O)C(=O)C(C)=CC32)C2C(C)(C)C12OC(=O)C(C)C (stereo not given),0.02 µM (active),0.008 µM (active),,
CC(C)[C@@H](C)/C=C/[C@@H](C)[C@H]1CC[C@H]2C3=CC=C4C[C@@H](O)CC[C@]4(C)[C@H]3CC[C@]12C,inactive,inactive,,
C/C(=C/CO)CC[C@@H]1[C@@]2(C)CCC[C@](C)(C(=O)O)C2CC[C@@]1(C)O (stereo not given in full),inactive,inactive,,
C[C@@H]1O[C@@H](O[C@H]2[C@H](OC(=O)[C@]34CCC(C)(C)C[C@H]3C3=CCC5[C@@]6(C)C[C@@H](O)[C@@H](O)[C@@](C)(CO)C6[C@H](O)C[C@@]5(C)[C@]3(C)CC4)OC[C@H](O)[C@@H]2O)[C@H](O)[C@H](O)[C@H]1O[C@@H]1OC[C@@H](O)[C@H](O[C@H]2O[C@H](C)[C@@H](O)[C@H](O)[C@@H]2O)[C@H]1O (stereo not given in full),,,80.2% [at 9.25 µM],77.9% [at 9.25 µM]
CC[C@@H]1C(=O)O[C@]23C=C[C@@H]4C(C(=O)OC)=CO[C@H](O[C@@H]12)[C@@H]43,3.66 µM (active),5.17 µM (active),,
C=C(C)C(=O)OC1CC2(C)OC(=CC2=O)C(=C)CC2OC(=O)C(COC)C12 (stereo not given),1.61 µM (active),1.61 µM (active),,
Cc1ccc(C)c(NC(=O)CNS(=O)(=O)c2ccc3[nH]c(=O)oc3c2)c1,inactive,inactive,,
COc1c2cc(c(O[C@@H]3O[C@H](CO)[C@@H](O)[C@H](O)[C@H]3O)c1OC)CCCCC(O)CCc1ccc(O)c-2c1 (stereo not given in full),inactive,inactive,,
CC1CC(=O)[C@]2(O)C(C(=O)OCCc3ccc(O)cc3)=CO[C@@H](O[C@@H]3O[C@H](CO)[C@@H](O)[C@H](O)[C@H]3O)[C@H]12 (stereo not given in full),inactive,inactive,,
CN1CCN(c2nc(C3=C(c4c[nH]c5ccccc45)C(=O)NC3=O)c3ccccc3n2)CC1,206 nM (active) and 833 nM (active),461 nM (active) and 2.35 µM (active),,
Oc1cccc(Nc2ncnc3sc4c(c23)CCCC4)c1,4.11 µM (active),5.8 µM (active),,
O=C(OC[C@H]1O[C@@H](Oc2ccccc2COC(=O)C2(O)C=CCCC2O)[C@H](O)[C@@H](O)[C@@H]1O)c1ccccc1 (stereo not given in full),inactive,inactive,,
O=C(O)C[C@H]1CCC(=O)[C@@H]1C/C=C\CCO,inactive,inactive,,
COc1cc(OC)c(C(=O)/C=C/c2ccccc2)c2c1C=CC(C)(C)O2,10.3 µM (active),5.17 µM (active),,
CC(C)(O)C1CC=C(C(=O)OCC2OC(Oc3c(O)cc(C(=O)O)cc3O)C(O)C(O)C2O)CC1 (stereo not given),inactive,inactive,,
CC(C)=CCC[C@](C)(O[C@@H]1O[C@H](CO[C@@H]2O[C@@H](CO)[C@H](O)[C@H]2O)[C@@H](O)[C@H](O)[C@H]1O)[C@H]1CC[C@]2(C)[C@@H]1[C@H](O)C[C@@H]1[C@@]3(C)CC[C@H](O[C@@H]4O[C@H](CO)[C@@H](O)[C@H](O)[C@H]4O[C@@H]4O[C@H](CO)[C@@H](O)[C@H](O)[C@H]4O)C(C)(C)[C@@H]3CC[C@]12C,inactive,inactive,,
